Screening results (PubChem)
ELG1 repair inh: inhibitors of ELG1-dependent DNA repair in HEK293T cells. HEK293T ELG1-luciferase reporter, luminescence, 16 h; DNA damage induced by 5-fluorouridine. Potency, µM (top dose mostly 46.1 µM), for inactives: top-dose activity change, negative = inhibition, hits mostly inhibitors. 330,000 tested, 2.3% active. AID 504467; note: potency is the fitted concentration of half-maximal effect; nearly all actives have a fitted effect of over 55% in size
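5-Fluorouridine DNA damage + compound/DMSO, 2,000 cells/well, 16 h, 37 °C/5% CO2. ONE-Glo, 30 min RT, luminescence. Readout = decrease in reporter signal.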
IL-1B inflam inh: inflammasome signaling inhibition, IL-1 beta readout. THP-1 LPS/ATP IL-1B secretion, AlphaLISA, 16 h; active compounds read low. activity change, % at 57.5 µM. 360,000 tested, 4.7% active; in the data active = activity change below about -50%; inconclusive = mostly about -30% to -49%
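Secreted IL-1B measured by AlphaLISA bead assay after 16 h compound exposure of THP-1 cells; compounds (final up to 57.5 uM) added 1 h before LPS (250 ng/mL) and ATP (1.25 mM) stimulation; lower signal means less secretion.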
RORg inh: inhibitors of mouse ROR gamma transcriptional activity. Drosophila S2 Gal4-RORgamma UAS-luciferase reporter, 20 h. P51450. Potency, µM (series often up to 53.6 µM), for inactives: top-dose activity change, negative = inhibition, actives largely listed as inhibitors. 310,000 tested, 5.4% active; note: potency is the fitted concentration of half-maximal effect; nearly all actives have a fitted effect of over 60% in size
Target sequence (P51450 whole entry, looked up, the tested form may be a part): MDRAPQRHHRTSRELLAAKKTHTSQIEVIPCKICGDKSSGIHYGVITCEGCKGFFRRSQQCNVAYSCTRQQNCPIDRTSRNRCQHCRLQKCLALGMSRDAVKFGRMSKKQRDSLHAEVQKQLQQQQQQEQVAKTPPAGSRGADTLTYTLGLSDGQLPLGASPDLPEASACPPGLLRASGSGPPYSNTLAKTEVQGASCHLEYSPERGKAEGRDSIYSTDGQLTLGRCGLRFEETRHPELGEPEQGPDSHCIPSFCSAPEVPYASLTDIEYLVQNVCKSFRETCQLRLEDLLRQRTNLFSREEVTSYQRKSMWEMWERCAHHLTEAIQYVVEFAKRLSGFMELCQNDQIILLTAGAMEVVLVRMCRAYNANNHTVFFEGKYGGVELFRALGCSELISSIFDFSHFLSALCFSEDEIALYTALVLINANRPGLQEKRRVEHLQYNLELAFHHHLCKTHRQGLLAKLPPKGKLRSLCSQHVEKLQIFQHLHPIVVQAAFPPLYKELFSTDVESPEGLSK
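Drosophila S2 cells stably expressing Gal4-DBD/mouse RORγ fusion under metallothionein promoter plus UAS-luciferase; compound 1 h, then 700 uM CuSO4 induction for 20 h at ambient temperature; inhibition read as reduced luminescence.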
Gal4-VP16 FLuc: inhibits Gal4-VP16 luciferase reporter, ROR gamma counter-screen; Drosophila S2 Gal4-VP16 UAS-luciferase, luminescence, 20 h; Potency, µM (series often up to 53.6 µM), inactives show top-dose activity, negative = inhibition, hits mostly inhibitors; 310,000 tested, 3.5% active;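 note: Gal4-VP16 expression switched on by copper sulfate through the metallothionein promoter; potency is the fitted concentration of half-maximal effect; nearly all actives have a fitted effect of over 50% in size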
DT40 TDP1 no CPT: qHTS for Inhibitors of human tyrosyl-DNA phosphodiesterase 1 (TDP1): qHTS in cells in absence of CPT | AID 686978, 2013 | DT40 Tdp1-/- hTDP1 cells, no CPT, ATP luminescence, 48 h | Potency, µM (titrated, usually from 46.2 µM), inactives show at the top dose activity change, negative = growth inhibition, usual class: inhibitors | 420,000 tested, 15% active; note: potency is the fitted concentration of half-maximal effect; nearly all actives have a fitted effect of over 55% in size
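A cellular qHTS used chicken DT40 cells lacking endogenous Tdp1 but carrying stably transfected human TDP1. Compounds were applied without camptothecin, and cell growth kinetics were judged by ATP-dependent luminescence after ≥48 hr.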
TDP1 cell CPT: growth inhibition of DT40 Tdp1-/-;hTDP1 cells with camptothecin (screen for TDP1 inhibitors) | chicken DT40 Tdp1-/-;hTDP1 cells + 20 nM CPT, ATP luminescence, 48 h | Potency, µM (highest dose often 46.2 µM), without a hit: at the top dose activity change, negative = growth inhibition, hits mostly inhibitors | 420,000 tested, 12% active | AID 686979; note: potency is the fitted concentration of half-maximal effect; nearly all actives have a fitted effect of over 55% in size
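Chicken DT40 Tdp1-/- cells complemented with human TDP1, 400 cells/well, exposed to compounds plus 20 nM camptothecin for at least 48 h at 37 C; viability read as ATP content by CellTiter-Glo luminescence.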
Starred values were filed as active, the others as inactive; [ ] = remark or other dose. Most compounds without a hit are left out; they make up all but 21% or so of the library. Unless noted, calls come from the whole dose curve; as a rule, active = well fitted curve in the direction sought with a large enough effect; inconclusive = small, poorly fitted or top-dose-only effect, or another doubt; inactive = no such curve, though single readings can be large; an effect the other way counts as inactive or inconclusive. % is set by controls: 0 for no effect and ±100 for the full control effect.

How did CCN1/C(=C2/SC(=S)N(NC(C)=O)C2=O)Sc2ccc(OC)cc21 do in these assays?
ELG1 repair inh: -17%; IL-1B inflam inh: -11; RORg inh: -5%; Gal4-VP16 FLuc: -4%; DT40 TDP1 no CPT: inconclusive; TDP1 cell CPT: inconclusive

What do the screens show for `Cc1ccc(S(=O)(=O)N2C[C@H]3C(=O)C[C@@H](c4ccccc4F)N(S(=O)(=O)c4ccc(C)cc4)[C@H]3C[C@H]2c2cccc3ccccc23)cc1`?
IL-1B inflam inh: -10; DT40 TDP1 no CPT: -22%; TDP1 cell CPT: -10%

Results for COc1ccc([C@H]2CC(=O)C=C(c3cc(Cl)ccc3C)C2)cc1 ?
ELG1 repair inh: inconclusive; IL-1B inflam inh: 13; DT40 TDP1 no CPT: inconclusive; TDP1 cell CPT: inconclusive

What do the screens show for `CCN(CC)CCNC(=S)Nc1ccc2nc(N3CCN(CC)CC3)cc(C)c2c1`?
ELG1 repair inh: 0%; IL-1B inflam inh: -59*; RORg inh: -19%; Gal4-VP16 FLuc: -3%; DT40 TDP1 no CPT: inconclusive; TDP1 cell CPT: inconclusive

What do the screens show for `CCOc1ccc(CN2CCN(C(=O)c3cccc4ccccc34)CC2)cc1`?
ELG1 repair inh: inconclusive; IL-1B inflam inh: -83*; RORg inh: 22%; Gal4-VP16 FLuc: 15%; DT40 TDP1 no CPT: inconclusive; TDP1 cell CPT: inconclusive

How did COCc1c(C(=O)N2CCN(Cc3ccc4c(c3)OCO4)CC2)oc2ccccc12 do in these assays?
ELG1 repair inh: inconclusive; IL-1B inflam inh: -3; DT40 TDP1 no CPT: inconclusive; TDP1 cell CPT: inconclusive

Results for CCOc1ccccc1Nc1nnc(SCC(=O)Nc2nc(-c3ccc(OC)cc3)cs2)s1 ?
ELG1 repair inh: -7%; IL-1B inflam inh: 7; RORg inh: -42%; Gal4-VP16 FLuc: 2%; DT40 TDP1 no CPT: -16%; TDP1 cell CPT: -24%

What do the screens show for `CCN(Cc1ccncc1)Cc1ccc2c(c1)CN(C(=O)c1ccc(C)cc1)CCO2`?
DT40 TDP1 no CPT: inconclusive; TDP1 cell CPT: 8%[9.04 µM]

Results for O=C(CSc1nnc2scc(-c3ccccc3)n12)Nc1nsc(-c2ccccc2)n1 ?
ELG1 repair inh: 9.2µM*; IL-1B inflam inh: inconclusive; RORg inh: 15%; Gal4-VP16 FLuc: inconclusive; DT40 TDP1 no CPT: 23µM*; TDP1 cell CPT: 15µM*

What do the screens show for `CC(=O)n1c(-c2ccccc2)c(CO)c2ccccc21`?
ELG1 repair inh: -3%; IL-1B inflam inh: 26; RORg inh: 18%; Gal4-VP16 FLuc: 0%; DT40 TDP1 no CPT: inconclusive; TDP1 cell CPT: inconclusive

What do the screens show for `Cc1ccc2nc(N(CCCN(C)C)C(=O)c3ccc4ncsc4c3)sc2c1`?
ELG1 repair inh: inconclusive; IL-1B inflam inh: 0; RORg inh: 8%; Gal4-VP16 FLuc: -20%; DT40 TDP1 no CPT: inconclusive; TDP1 cell CPT: 16µM*

Results for O=S(=O)(c1ccccc1)c1nc(-c2cccs2)oc1N1CCCCC1 ?
DT40 TDP1 no CPT: inconclusive; TDP1 cell CPT: 29µM*

Results for Cc1ccc(CN(Cc2cc3cc(C)ccc3[nH]c2=O)C(=O)N2CCOCC2)cc1 ?
ELG1 repair inh: -17%; IL-1B inflam inh: -24; RORg inh: 19%; Gal4-VP16 FLuc: -7%; DT40 TDP1 no CPT: -19%; TDP1 cell CPT: 2%

What do the screens show for `COc1cc(SC)ccc1C(=O)NNC(=O)c1cc(C)oc1C`?
ELG1 repair inh: inconclusive; IL-1B inflam inh: -3; DT40 TDP1 no CPT: 15µM*; TDP1 cell CPT: inconclusive

How did COc1ccc(N(C(=O)c2snc(C(N)=O)c2N)C(C(=O)NC2CCCC2)c2cccs2)c(OC)c1 (stereo not drawn) do in these assays?
ELG1 repair inh: -2%; IL-1B inflam inh: 0; RORg inh: inconclusive; Gal4-VP16 FLuc: -9%; DT40 TDP1 no CPT: 21µM*; TDP1 cell CPT: inconclusive

What do the screens show for `CCNC(=O)N(CCOC)CC1CCCN(C2Cc3ccccc3C2)C1` (stereo not drawn)?
ELG1 repair inh: -26%; IL-1B inflam inh: 9; RORg inh: -8%; Gal4-VP16 FLuc: 4%; DT40 TDP1 no CPT: 6%; TDP1 cell CPT: 25%

What do the screens show for `CSc1ccc(C2c3[nH]c4ccccc4c3CCN2C(=O)c2cc(C)n(C)n2)cc1` (stereo not drawn)?
ELG1 repair inh: inconclusive; RORg inh: 12%; Gal4-VP16 FLuc: 3%

How did Cc1ccc(C(C(=O)NC2CCCC2)N(C(=O)Cc2cccs2)c2ccc3c(c2)OCCO3)cc1 (stereo not drawn) do in these assays?
ELG1 repair inh: -6%; IL-1B inflam inh: -58*; RORg inh: -33%; Gal4-VP16 FLuc: 2%; DT40 TDP1 no CPT: inconclusive; TDP1 cell CPT: inconclusive

How did OC(CN1CCN(c2ncc(C(F)(F)F)cc2Cl)CC1)c1ccccc1 (stereo not drawn) do in these assays?
ELG1 repair inh: -14%; IL-1B inflam inh: 4; RORg inh: -17%; Gal4-VP16 FLuc: -11%; DT40 TDP1 no CPT: inconclusive; TDP1 cell CPT: inconclusive

Results for N#CC(c1ccccn1)c1ncc(C(F)(F)F)cc1Cl (stereo not drawn) ?
ELG1 repair inh: 11%; IL-1B inflam inh: -11; RORg inh: -1%; Gal4-VP16 FLuc: -18%; DT40 TDP1 no CPT: -6%; TDP1 cell CPT: 8%

Results for COC(=O)N[C@H](C(=O)N[C@@H](Cc1ccccc1)[C@@H](O)CN(Cc1ccc(-c2ccccn2)cc1)NC(=O)[C@@H](NC(=O)OC)C(C)(C)C)C(C)(C)C ?
DT40 TDP1 no CPT: -12%; TDP1 cell CPT: -17%

What do the screens show for `C/C=C/c1cccc(-c2nc(C(=O)NC3CCCC3)cc3c2[C@@H](CCO)N(S(=O)C(C)(C)C)C3)c1` (stereo partly drawn)?
IL-1B inflam inh: -4; DT40 TDP1 no CPT: 18µM*; TDP1 cell CPT: 26µM*

Results for COc1ccc(CNC(=O)Nc2nnc([C@@H]3C[C@H](O)[C@@H](CO)O3)s2)cc1 ?
IL-1B inflam inh: -21; DT40 TDP1 no CPT: -26%; TDP1 cell CPT: 4%

How did CCOC(=O)CC(NC(=O)Cc1cccs1)c1ccccc1Cl (stereo not drawn) do in these assays?
ELG1 repair inh: -21%; IL-1B inflam inh: -2; RORg inh: 34%; Gal4-VP16 FLuc: 11%; DT40 TDP1 no CPT: -9%; TDP1 cell CPT: 3%
